Compounds with a hit are over-represented: about 11% of the library has one in this group of screens.
HPGD block: qHTS Assay for Inhibitors of HPGD (15-Hydroxyprostaglandin Dehydrogenase) | purified HPGD, NADH fluorescence kinetic, PGE2 substrate | AID 894, 2007 | 150,000 compounds, 4.3% hits | Potency, µM, without a hit: at the highest dose activity change, negative = inhibition, most hits filed as inhibitors | 15-hydroxyprostaglandin dehydrogenase [NAD(+)] (Homo sapiens), P15428; active = well fitted inhibition curve with a large enough effect, not every such curve was filed as active; inconclusive = small, poorly fitted or top-dose-only effect, or another doubt; inactive = no such curve, though single readings can be large or run the other way; also: potency is read from the fitted curve at half-maximal effect; % is scaled to controls: 0 for no effect and ±100 for the full control effect
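20 nM HPGD preincubated 15 min at room temperature with compound in 50 mM Tris-HCl pH 8, 0.01% Tween 20. Started with 1 mM NAD+ and 30 uM prostaglandin E2; NADH fluorescence (360/450 nm) read 5 times over 30-s intervals, last minus first.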
PNC inhibitor: High Content Assay for Compounds that inhibit the Assembly of the Perinucleolar Compartment; PC3M PTB-GFP, PNC prevalence imaging, 16 h; hits give low values; activity change (PNC), negative = inhibition, % at 10 µM; 140,000 compounds, 3.1% hits;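 active = readout at or below -70, meaning at least 70% loss of cells showing the perinucleolar compartment, a nuclear body marking cancer cells; inconclusive = readout between -30 and a set limit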;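 also: plate controls were DMSO wells for no effect and camptothecin positive control wells for full effect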
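Compounds are pinned in duplicate onto adhered PC3M cells stably expressing GFP-tagged PTB and incubated 16 h at 37 C. Cells are then fixed, nuclei stained with Hoechst, and PNC-positive cells counted.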
HTT aggregate: qHTS Multiplex Assay to Identify Dual Action Probes in a Cell Model of Huntington: Aggregate Formation (GFP) | AID 1688, 2009 | PC12 HttQ103-GFP aggregates, Acumen cytometry, 40 h | Potency, µM (titrated, usually from 46.1 µM), without a hit: at the highest dose activity change, negative = inhibition, usual class: inhibitors | 220,000 compounds, 1.1% hits; also: potency is read from the fitted curve at half-maximal effect; % is scaled to controls: 0 for no effect and ±100 for the full control effect; nearly all actives have a fitted effect of over 60% in size
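Ecdysone-promoter PC12 model expressing HTT exon 1 Q103 fused to GFP, induced by tebufenozide at 100 nM final. Compounds titrated; aggregates sized 1–25 µm scored on a 488 nm laser cytometer.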
ALDH1A1 inh: qHTS Assay for Inhibitors of Aldehyde Dehydrogenase 1 (ALDH1A1); Aldehyde dehydrogenase 1A1 (Homo sapiens), P00352; Purified ALDH1A1, NADH fluorescence, propionaldehyde substrate; Potency, µM (top dose mostly 75.3 µM), inactives show top-dose activity, negative = inhibition, usual class: inhibitors; 220,000 compounds, 7.3% hits; AID 1030, 2008; active = well fitted inhibition curve with a large enough effect, not every such curve was filed as active; inconclusive = small, poorly fitted or top-dose-only effect, or another doubt; inactive = no such curve, though single readings can be large or run the other way;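 also: potency is read from the fitted curve at half-maximal effect; plate controls were no enzyme wells and a reference inhibitor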
CBFb-RUNX1 inh: qHTS Assay for Compounds Blocking the Interaction Between CBF-beta and RUNX1 for the Treatment of Acute Myeloid Leukemia. Runt-related transcription factor 1 (Homo sapiens) + Core-binding factor subunit beta …. AlphaScreen CBFb-His/RUNX1-biotin binding, biochemical. Potency, µM (top dose mostly 59.8 µM), for the others: at the top dose activity, negative = inhibition, most hits filed as inhibitors. 230,000 tested, under 10 active. AID 1477, 2009; also: % of control where 0% means no effect
Target sequence (Q01196 whole entry, looked up): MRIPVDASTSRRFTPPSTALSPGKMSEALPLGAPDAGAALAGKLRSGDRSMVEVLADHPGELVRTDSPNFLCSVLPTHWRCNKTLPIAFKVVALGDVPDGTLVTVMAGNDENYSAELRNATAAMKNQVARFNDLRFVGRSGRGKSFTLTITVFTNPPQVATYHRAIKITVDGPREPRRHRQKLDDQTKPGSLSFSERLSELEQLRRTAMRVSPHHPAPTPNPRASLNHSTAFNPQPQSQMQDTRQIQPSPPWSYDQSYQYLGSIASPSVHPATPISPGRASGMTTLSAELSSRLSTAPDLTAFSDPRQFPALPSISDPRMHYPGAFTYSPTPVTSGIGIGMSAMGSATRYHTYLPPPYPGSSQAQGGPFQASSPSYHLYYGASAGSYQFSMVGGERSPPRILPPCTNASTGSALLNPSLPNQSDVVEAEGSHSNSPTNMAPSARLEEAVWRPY
Target sequence (Q13951 whole entry, looked up): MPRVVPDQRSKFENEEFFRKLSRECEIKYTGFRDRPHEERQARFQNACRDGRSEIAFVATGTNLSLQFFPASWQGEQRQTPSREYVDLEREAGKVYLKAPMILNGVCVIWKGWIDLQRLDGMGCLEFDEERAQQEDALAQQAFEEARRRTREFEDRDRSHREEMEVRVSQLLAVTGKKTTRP
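AlphaScreen proximity signal reports loss of binding between His-tagged CBF-beta and biotin-labelled RUNX1, each at 30 nM. Proteins are pre-associated for 20 minutes, compounds added for 15 minutes, then beads for 90 minutes, all at ambient temperature.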
HTT cytoprotect: qHTS Multiplex Assay to Identify Dual Action Probes in a Cell Model of Huntington: Cytoprotection (ATP) | Potency, µM (doses to about 56.4 µM), for the others: cytoprotection (ATP increase), most hits filed as activators | AID 1471, 2008 | PC12 HTT-Q103 induced, cytoprotection, ATP luminescence, 40 h | 230,000 compounds, 0.14% hits; also: potency is read from the fitted curve at half-maximal effect; % of control where 0% means no effect; nearly all actives have a fitted effect of over 45% in size
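PC12 cells with ecdysone-inducible HTT exon 1 Q103-GFP, induced with 100 nM tebufenozide and co-treated with library compounds in a dose series (1536-well, 1500 cells/well). Cytoprotection read as ATP content by ATPlite luminescence.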
* marks the source's active call; other numbers are inactive results; ? = inconclusive; . = not tested or not shown; [ ] = remark or other dose. Unless noted, calls follow the shape of the dose curve; as a rule, active = well fitted curve in the direction sought with a large enough effect; inconclusive = small, poorly fitted or top-dose-only effect, or another doubt; inactive = no such curve, though single readings can be large; an effect the other way counts as inactive or inconclusive.

SMILES | HPGD block | PNC inhibitor | HTT aggregate | ALDH1A1 inh | CBFb-RUNX1 inh | HTT cytoprotect
COc1ccc(N=Nc2nc(-c3ccccc3)c(-c3ccccc3)[nH]2)cc1 | -10% | ? | ? | -3% | . | 15%[10 µM]
N#CCCSc1ccccc1NC(=O)c1ccc(S(=O)(=O)N2CCCC2)cc1 | 11µM* | ? | 9% | 2.5µM* | 1% | -22%
CC(/C=N/n1c(-c2ccccc2)n[nH]c1=S)=C\c1ccco1 | ? | 40 | 6% | ? | -19% | 6%[10 µM]
COc1cccc2[nH]c3c(N4CCC5(CC4)OCCO5)ncnc3c12 | . | . | -2%[9.22 µM] | . | -1% | 29%[10 µM]
CC1=NN(c2ccccc2)C(=O)C1C(=O)c1ccccc1 (configuration not stated) | -3% | 31 | ? | 8% | -1% | -8%[1.9 µM]
O=C(CC1CC2CCC1C2)NCc1cccs1 (configuration not stated) | 16µM* | 4 | -7% | 8% | 4% | -30%[10 µM]
CCCCCCCCCCCCC/C=C/[C@@H](O)[C@H](CO)NC(C)=O | . | . | . | 2% | 6% | -31%
CCCn1c(SCC(=O)Nc2ccc(S(=O)(=O)N(C)C)cc2)n[nH]c1=O | . | . | 18% | 22% | 1% | .
C=CCn1c(=S)[nH]c2scc(-c3cccs3)c2c1=O | . | . | ? | 13µM* | -5% | -216%
CCOc1cc2c(cc1OCC)C(c1ccccc1OC)OC(=O)C2 (configuration not stated) | -9% | 36 | -13% | 11µM* | -2% | 3%[10 µM]
O=S(=O)(c1ccc(Cl)nc1)N1CCN(Cc2ccc3c(c2)OCO3)CC1 | -3% | 2 | 5% | 14µM* | -2% | 21%
O=C(Nc1cccc(F)c1)N1CC2(CCN(C(=O)c3cc(C(F)(F)F)cc(C(F)(F)F)c3)CC2)C1 | -17% | . | . | 3% | . | -3%
CCC/C=C1/CCCOC(C(=O)NCCOC)(C(F)(F)F)C1 (configuration not stated) | . | . | . | . | 7% | .
COc1cc(Nc2ccc(C(=O)O)cc2[N+](=O)[O-])cc(OC)c1 | 20µM* | -11 | -2% | 9% | -2% | .
Cc1nn(C)c(Oc2cccc(Cl)c2)c1C(=O)Nc1ccc(F)cc1 | -11% | 14 | 1% | -1% | -1% | -19%
COc1ccccc1C(=O)NC(=S)Nc1ccc(N2CCCC2)cc1 | -8% | -16 | 14% | -2% | -16% | 12%[10 µM]
Cc1ccc(CNC(=O)COC(=O)CCCOc2ccc(Cl)cc2Cl)cc1 | 16µM* | 45 | 3% | 11% | 9% | 17%[10 µM]
COc1cc(C(C(=O)NC2CCCCC2)N(Cc2cccs2)C(=O)Cc2c[nH]c3ccccc23)cc(OC)c1OC (configuration not stated) | -11% | 7 | ? | 0% | -2% | -3%
FC(F)(F)c1cccc(-c2noc(-c3cc(-c4ccccc4)c(C(F)(F)F)s3)n2)c1 | -5% | . | . | 4% | 11% | 5%
COc1cccc(-c2cc(NCc3ccccc3OC)ncn2)c1 | . | . | . | 9% | . | -38%
CC1(N)CCC(C(C)(C)N)CC1 (configuration not stated) | -7% | . | . | ? | -2%[21.7 µM] | 11%
O=C1c2cccc3cccc(c23)C(=O)N1c1ccncc1 | ? | -100* | -29% | ? | 1% | 25%[10 µM]
O=C(C1=C[C@@H]2[C@H]3C(=O)N(c4ccc(Cl)cc4)C(=O)[C@H]3[C@@H](C(=O)c3ccc(Cl)cc3)N2C=C1)c1ccccc1 | 32µM* | 18 | ? | 14µM* | 10% | 11%[10 µM]
COc1ccc(OCC(O)CNC(=O)c2ccc(OC)cc2)cc1 (configuration not stated) | . | . | -5% | ? | 7% | 7%
Cc1nnc(Nc2ccc(C(=O)N3CCOCC3)cc2)c2ccccc12 | 16µM* | 7 | 10% | 9% | 4% | -20%[0.074 µM]
SMILES | HPGD block | PNC inhibitor | HTT aggregate | ALDH1A1 inh | CBFb-RUNX1 inh | HTT cytoprotect
COc1ccc(/C(O)=C2/C(=O)C(=O)N(CCN3CCOCC3)C2c2ccccn2)cc1 (configuration not stated) | . | -21 | -2% | 22µM* | -17% | 38%
Cc1cccc(NC(=S)NC(=O)/C=C/c2ccco2)c1 | . | . | . | 24µM* | -13% | .
COc1ccc(COC[C@H](C)[C@H](O[Si](C)(C)C)[C@@H](C)[C@H]2OC(=O)[C@H]2C)cc1 | . | . | . | . | -7% | .
CCOc1ncccc1C(=O)OCC(=O)N1CCc2ccccc21 | . | . | 6% | 7.9µM* | 4% | -8%
CC(C)[C@H](NC(=O)[C@H](CCC(N)=O)NC(=O)CNC(=O)[C@@H]1CCCN1C(=O)[C@H](Cc1ccc(O)cc1)NC(=O)CN)C(=O)O | . | . | . | . | 5% | .
CC(=O)c1cccc(NC(=S)NC(=O)CC(C)(C)C)c1 | 16µM* | 14 | -5% | -4% | 3% | -23%
Cc1ccc(O)c(-c2cc(-c3ccccc3[N+](=O)[O-])[nH]n2)c1 | 4.5µM* | 4 | 22% | 11% | -3% | 22%[10 µM]
CCCc1nnc(SCC(=O)N2CCCC(C)C2)n1CCOC (configuration not stated) | . | . | -2% | 0% | -16% | -47%
O=C(NCc1ccco1)c1ccc2ccccc2c1 | 32µM* | ? | -8% | 1% | 4% | -18%
Cc1nc(NCc2ccccc2)c2nc(-c3ccccc3)n(CCN(C)C)c2n1 | ? | . | . | ? | -8% | -19%
O=[N+]([O-])c1cc(C(F)(F)F)ccc1Sc1ccc2ccccc2n1 | 16µM* | -20 | -4% | ? | -25% | 10%
Cc1cc(C)c2nc(NC(=O)c3ccc4c(=O)n5c(nc4c3)CCCCC5)sc2c1 | -15% | -18 | 1% | ? | 6% | 18%[10 µM]
Nc1nc(=S)c2ncn(C3CCCC3)c2[nH]1 | . | . | 6%[9.22 µM] | ? | 7% | -1%[10 µM]
CC1(C)Cc2c(C#N)c(SCC(=O)c3ccccc3)nc(N3CCOCC3)c2CS1 | -27% | -22 | -3% | 13µM* | 5% | -25%[10 µM]
C=C[C@H]1CCC=C2C(=O)CCC[C@@H]21 | -5% | . | . | -5% | 7% | .
Cc1cccc(C)c1NC(=S)Nc1ccc(Cl)c(Cl)c1 | . | . | -4% | 22µM* | 3% | 32%[10 µM]
O=C1/C(=C/c2c[nH]c3ccccc23)CCC/C1=C\c1c[nH]c2ccccc12 | -25% | 14 | -9% | 1.3µM* | ? | 13%[10 µM]
O=C(/C=C/c1ccnc2ccccc12)c1cccs1 | . | . | ? | 28µM* | -1% | -181%
CCCCCCNC(=O)CC(c1ccccc1)c1cc(Br)ccc1O (configuration not stated) | 8.9µM* | 4 | 6% | 0% | 10% | -3%[10 µM]
